Results from PubChem BioAssay (Tox21).
Records with an inconclusive call do not appear. The source made the active and inactive calls. Unless noted, calls follow the shape of the dose curve; as a rule, active = well fitted curve in the direction sought with a large enough effect in the repeat runs; inconclusive = weak or mixed curves; inactive = no such curve, though single readings can be large; an effect the other way counts as inactive or inconclusive.

Columns and labels:
[1] = qHTS assay to identify small molecule agonists of the TGF-beta/Smad signaling pathway - cell viability counter screen (AID 1346829); also: top concentration of the series differs between compounds; nearly all actives have a fitted effect of over 45% in size
Summary of the method: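 Tox21 qHTS format: SBE-bla HEK 293T cells treated with DMSO-dissolved compounds for 5 hr; CellTiter-Glo luminescence after 30 min at room temperature.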

[2] = qHTS assay to identify small molecule agonists of the TGF-beta/Smad signaling pathway (AID 1346859; active = well fitted activation curve with a large enough effect in the signal ratio in the repeat runs, not every such curve was filed as active; the % refers to the signal ratio; also: series mostly up to about 77 µM)
Summary of the method: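 Each well held 4,000 SBE-bla HEK 293T cells incubated overnight before compound addition; 5 hr later the cleavable FRET substrate went on for 2 hr at room temperature, and fluorescence was read at two emissions.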

[3] = Human pregnane X receptor (PXR) small molecule agonists, qHTS cell viability counter screen (AID 1346977); also: nearly all actives have a fitted effect of over 50% in size
Summary of the method: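 Tox21 qHTS format; PXR-Luc HepG2, 2,000/well, charcoal-stripped FBS 5%. Cpd exposure 24hr. Read: CellTiter-Fluor fluorescence, multiplexed with luciferase.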

[4] = Caspase-3/7 induction in CHO-K1 cells by small molecules, qHTS cell viability counter screen (AID 1346979); also: nearly all actives have a fitted effect of over 35% in size
Summary of the method: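 CellTiter-Fluor viability check, qHTS format: wild-type CHO-K1, 16hr compound treatment, 1hr reagent incubation, fluorescence read.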

[5] = Caspase-3/7 induction in CHO-K1 cells by small molecules, qHTS assay (AID 1346980); also: nearly all actives have a fitted effect of over 15% in size
Summary of the method: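 Wild-type cells were seeded at 1,500 per well and settled 5 hr at 37 C, 5% CO2, then exposed to DMSO-dissolved compounds for 17 hr. Caspase-Glo 3/7 reagent was added, and luminescence was read after 30min at room temperature.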

[6] = Caspase-3/7 induction in HepG2 cells by small molecules, qHTS cell viability counter screen (AID 1346981); also: series mostly up to about 92 µM; nearly all actives have a fitted effect of over 30% in size
Summary of the method: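 Cell viability is measured as a cytotoxicity counter screen alongside the Caspase-Glo 3/7 readout in identical wells. Wild-type HepG2 cells are treated with test compounds for 16 hr at 37 C before CellTiter-Fluor addition and a 1-hr incubation.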

[7] = biological target: Nuclear receptor subfamily 1 group I member 2 (Homo sapiens) (UniProt O75469); assay: Human pregnane X receptor (PXR) small molecule agonists, qHTS assay (AID 1346982); also: nearly all actives have a fitted effect of over 35% in size
Summary of the method: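 Cells: HepG2 stably carrying PXR-Luc. Medium held 5% charcoal-stripped FBS. Compounds in DMSO added after 5 hr plating, incubated 24 hr, then luminescence quantified with ONE-Glo.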

[8] = biological target: Cytochrome P450 2C9 (Homo sapiens) (UniProt P11712); assay: Cytochrome P450 Family 2 Subfamily C Member 9 (CYP2C9) small molecule antagonists: luciferase reporter qHTS assay (AID 1671198); also: nearly all actives have a fitted effect of over 50% in size; also: potency is read from the fitted curve at half-maximal effect; as to activity change, negative = inhibition: series mostly up to about 120 µM
Summary of the method: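 CYP2C9 activity was measured with a P450-Glo proluciferin substrate. Enzyme–substrate mix was held with compound for 10 min at room temperature, then NADPH regeneration solution was added for 1 h at 37C. Luciferin product was read as luminescence.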

[9] = biological target: Cytochrome P450 1A2 (Homo sapiens) (UniProt P05177); assay: Cytochrome P450 Family 1 Subfamily A Member 2 (CYP1A2) small molecule antagonists: luciferase reporter qHTS assay (AID 1671199); also: nearly all actives have a fitted effect of over 50% in size; also: potency is read from the fitted curve at half-maximal effect; as to activity change, negative = inhibition: series mostly up to about 120 µM
Summary of the method: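 Compounds were incubated with CYP1A2 and a luminogenic proluciferin substrate for 10 min at room temperature before the reaction was started with NADPH regeneration solution. After 1 h, detection reagent was added and light output, proportional to CYP activity, was recorded.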

[10] = biological target: Voltage-gated inwardly rectifying potassium channel KCNH2 (Homo sapiens) (UniProt Q12809); assay: Human Ether-a-go-go-Related Gene (hERG) channel small molecule antagonists: fluorescence cell-based qHTS assay (AID 1671200);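 also: hERG-expressing U2OS cells given a thallium stimulus after FluxOR II dye loading; series mostly up to about 77 µM; nearly all actives have a fitted effect of over 50% in size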
Summary of the method: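 Kinetic two-minute fluorescence traces, sampled at 1 s, were collected following thallium stimulus of U2OS cells (1000 per well) that had been cultured overnight at 37 C and loaded with FluxOR II.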

[11] = biological target: Cytochrome P450 3A4 (Homo sapiens) (UniProt P08684); assay: Cytochrome P450 Family 3 Subfamily A Member 4 (CYP3A4) small molecule antagonists: luciferase reporter qHTS assay (AID 1671201)
Summary of the method: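 Proluciferin-to-luciferin conversion by CYP3A4, NADPH-regenerated, 1 h RT; luminescence read as RLU. Ketoconazole as control.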

[12] = Caspase-3/7 induction in HepG2 cells by small molecules, qHTS assay (AID 1346978); also: nearly all actives have a fitted effect of over 15% in size
Summary of the method: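 Wild-type HepG2 cells (2,000/well) were settled 5 h at 37 C, 5% CO2, then exposed to compounds in DMSO for 17 h. Caspase-3/7 activity was read by luminescence 30 min after adding Caspase-Glo 3/7 reagent at room temperature.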

[13] = biological target: Nuclear receptor subfamily 1 group I member 2 (Rattus norvegicus) (UniProt Q9R1A7); assay: Rat pregnane X receptor (rPXR) activation by small molecules, qHTS assay (AID 1346983); settings: rPXR luciferase reporter cells, One-Glo luminescence, 24 h; max activation: stronger effect = higher value; also: nearly all actives have a fitted effect of over 20% in size
Summary of the method: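 Cell-based rPXR luciferase reporter assay, 2,000 cells per well, rested 5hr at 37 C before compound addition in DMSO, then 24 hr at 37 C. One-Glo reagent was added and luminescence read after 30 min at room temperature.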

[14] = biological target: Nuclear receptor subfamily 1 group I member 2 (Homo sapiens) (UniProt O75469); assay: CYP3A4 induction through human pregnane X receptor (PXR) by small molecules, qHTS assay (AID 1346984); also: nearly all actives have a fitted effect of over 40% in size
Summary of the method: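 Quantitative HTS in DPX-2 cells, i.e. HepG2 transfected with PXR response element and CYP3A4-promoter luciferase. Compounds in DMSO incubated 24hr at 37C; then P450-Glo CYP3A4 substrate, 3uM final, 3hr; One-Glo luminescence.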

[15] = biological target: Cytochrome P450 2C19 (Homo sapiens) (UniProt P33261); assay: Cytochrome P450 Family 2 Subfamily C Member 19 (CYP2C19) small molecule antagonists: luciferase reporter qHTS assay (AID 1671197); also: nearly all actives have a fitted effect of over 65% in size; also: potency is read from the fitted curve at half-maximal effect; as to activity change, negative = inhibition: series mostly up to about 120 µM
Summary of the method: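 Relative luminescence units recorded 20 min after the detection reagent stopped a 1 h, 37C CYP2C19 reaction on proluciferin substrate, which was started by NADPH regeneration following 10 min room-temperature compound preincubation; ketoconazole positive control.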

[16] = biological target: Cytochrome P450 2D6 (Homo sapiens) (UniProt P10635); assay: Cytochrome P450 Family 2 Subfamily D Member 6 (CYP2D6) small molecule antagonists: luciferase reporter qHTS assay (AID 1671196); also: nearly all actives have a fitted effect of over 50% in size; also: potency is read from the fitted curve at half-maximal effect; as to activity change, negative = inhibition: series mostly up to about 120 µM
Summary of the method: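 Enzyme and proluciferin substrate were first combined with test chemical for 10 min at room temperature. Adding NADPH regeneration solution started a 1 h reaction, stopped with luciferin detection reagent and read by luminescence 20 min later.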
% is scaled to controls: 0 for no effect and ±100 for the full control effect.

Chain of Cytochrome P450 1A2 (Homo sapiens) (P05177 whole entry, looked up): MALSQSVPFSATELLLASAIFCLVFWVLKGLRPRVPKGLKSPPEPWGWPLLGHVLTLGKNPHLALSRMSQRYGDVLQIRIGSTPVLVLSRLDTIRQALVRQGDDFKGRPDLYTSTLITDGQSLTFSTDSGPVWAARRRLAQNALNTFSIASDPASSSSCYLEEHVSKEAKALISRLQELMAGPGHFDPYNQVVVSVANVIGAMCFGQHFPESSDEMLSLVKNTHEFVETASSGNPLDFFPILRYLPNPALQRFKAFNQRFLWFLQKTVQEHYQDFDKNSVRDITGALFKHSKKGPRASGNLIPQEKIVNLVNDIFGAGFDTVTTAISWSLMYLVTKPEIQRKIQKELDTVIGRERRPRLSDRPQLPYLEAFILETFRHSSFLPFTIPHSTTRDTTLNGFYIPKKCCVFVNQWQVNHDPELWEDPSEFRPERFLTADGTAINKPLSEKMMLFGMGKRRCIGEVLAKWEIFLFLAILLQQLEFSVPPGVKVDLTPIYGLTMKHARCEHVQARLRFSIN
Chain of Nuclear receptor subfamily 1 group I member 2 (Homo sapiens) (O75469 whole entry, looked up): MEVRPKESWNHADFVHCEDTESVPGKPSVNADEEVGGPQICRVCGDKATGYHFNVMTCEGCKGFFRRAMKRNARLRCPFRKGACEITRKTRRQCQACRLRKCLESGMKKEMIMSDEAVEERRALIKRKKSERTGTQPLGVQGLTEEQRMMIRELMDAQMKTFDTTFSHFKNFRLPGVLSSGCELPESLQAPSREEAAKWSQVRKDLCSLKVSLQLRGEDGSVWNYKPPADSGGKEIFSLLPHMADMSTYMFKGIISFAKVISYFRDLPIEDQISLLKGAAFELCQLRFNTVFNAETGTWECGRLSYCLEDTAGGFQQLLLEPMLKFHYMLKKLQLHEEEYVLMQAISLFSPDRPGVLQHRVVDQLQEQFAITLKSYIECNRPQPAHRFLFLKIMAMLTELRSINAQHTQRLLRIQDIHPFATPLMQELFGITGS
Chain of Cytochrome P450 2C19 (Homo sapiens) (P33261 whole entry, looked up): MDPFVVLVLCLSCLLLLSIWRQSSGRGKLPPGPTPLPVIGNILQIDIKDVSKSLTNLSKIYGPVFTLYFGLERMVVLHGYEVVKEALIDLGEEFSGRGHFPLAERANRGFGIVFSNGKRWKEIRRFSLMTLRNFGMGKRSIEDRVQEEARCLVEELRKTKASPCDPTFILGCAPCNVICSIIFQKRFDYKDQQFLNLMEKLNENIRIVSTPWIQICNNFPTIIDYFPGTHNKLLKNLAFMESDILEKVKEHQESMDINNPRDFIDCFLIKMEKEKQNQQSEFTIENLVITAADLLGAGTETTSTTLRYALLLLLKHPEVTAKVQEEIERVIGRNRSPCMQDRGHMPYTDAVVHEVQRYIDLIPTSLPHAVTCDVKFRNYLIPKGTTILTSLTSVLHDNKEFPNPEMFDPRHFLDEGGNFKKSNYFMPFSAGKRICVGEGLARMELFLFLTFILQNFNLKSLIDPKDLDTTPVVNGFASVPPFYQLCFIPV
Chain of Nuclear receptor subfamily 1 group I member 2 (Rattus norvegicus) (Q9R1A7 whole entry, looked up): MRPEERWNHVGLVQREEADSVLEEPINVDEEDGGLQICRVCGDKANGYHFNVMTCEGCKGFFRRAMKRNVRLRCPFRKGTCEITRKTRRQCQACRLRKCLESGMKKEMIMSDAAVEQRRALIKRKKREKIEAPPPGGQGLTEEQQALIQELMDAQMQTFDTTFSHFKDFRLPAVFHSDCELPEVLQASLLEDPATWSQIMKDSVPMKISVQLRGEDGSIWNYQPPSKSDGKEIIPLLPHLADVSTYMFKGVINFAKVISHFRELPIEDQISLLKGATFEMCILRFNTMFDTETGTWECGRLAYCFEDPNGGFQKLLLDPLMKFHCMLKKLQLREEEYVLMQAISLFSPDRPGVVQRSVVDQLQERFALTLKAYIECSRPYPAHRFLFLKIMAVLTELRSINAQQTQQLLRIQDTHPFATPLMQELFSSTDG
Chain of Voltage-gated inwardly rectifying potassium channel KCNH2 (Homo sapiens) (Q12809 whole entry, looked up): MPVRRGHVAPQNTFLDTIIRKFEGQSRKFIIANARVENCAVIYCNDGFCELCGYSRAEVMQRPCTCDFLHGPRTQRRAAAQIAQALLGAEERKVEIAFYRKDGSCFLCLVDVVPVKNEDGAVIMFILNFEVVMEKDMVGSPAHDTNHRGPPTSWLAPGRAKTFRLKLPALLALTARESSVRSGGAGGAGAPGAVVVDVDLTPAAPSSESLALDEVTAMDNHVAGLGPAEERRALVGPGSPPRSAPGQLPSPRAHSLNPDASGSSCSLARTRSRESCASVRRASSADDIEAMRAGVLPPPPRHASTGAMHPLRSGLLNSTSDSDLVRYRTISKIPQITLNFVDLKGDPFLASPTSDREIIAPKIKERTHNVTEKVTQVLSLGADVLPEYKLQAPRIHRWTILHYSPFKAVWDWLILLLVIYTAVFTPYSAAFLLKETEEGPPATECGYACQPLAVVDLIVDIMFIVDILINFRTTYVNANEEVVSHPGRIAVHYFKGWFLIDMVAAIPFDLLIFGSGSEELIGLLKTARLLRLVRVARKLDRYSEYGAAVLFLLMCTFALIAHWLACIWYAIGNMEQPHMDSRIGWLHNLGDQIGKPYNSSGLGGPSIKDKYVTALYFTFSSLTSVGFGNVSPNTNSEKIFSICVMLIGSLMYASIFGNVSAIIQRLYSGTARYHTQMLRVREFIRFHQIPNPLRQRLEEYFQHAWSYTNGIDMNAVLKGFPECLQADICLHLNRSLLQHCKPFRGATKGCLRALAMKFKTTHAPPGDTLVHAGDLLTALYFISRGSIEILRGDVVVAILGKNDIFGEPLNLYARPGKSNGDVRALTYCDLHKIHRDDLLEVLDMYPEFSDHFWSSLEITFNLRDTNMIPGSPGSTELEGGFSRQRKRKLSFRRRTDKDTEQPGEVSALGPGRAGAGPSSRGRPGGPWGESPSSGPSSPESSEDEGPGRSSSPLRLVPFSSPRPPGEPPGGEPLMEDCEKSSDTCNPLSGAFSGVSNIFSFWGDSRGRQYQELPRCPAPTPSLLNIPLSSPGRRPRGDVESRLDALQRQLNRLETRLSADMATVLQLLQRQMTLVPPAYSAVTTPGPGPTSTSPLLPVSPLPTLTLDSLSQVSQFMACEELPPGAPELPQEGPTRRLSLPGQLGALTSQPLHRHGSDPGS
Chain of Cytochrome P450 2C9 (Homo sapiens) (P11712 whole entry, looked up): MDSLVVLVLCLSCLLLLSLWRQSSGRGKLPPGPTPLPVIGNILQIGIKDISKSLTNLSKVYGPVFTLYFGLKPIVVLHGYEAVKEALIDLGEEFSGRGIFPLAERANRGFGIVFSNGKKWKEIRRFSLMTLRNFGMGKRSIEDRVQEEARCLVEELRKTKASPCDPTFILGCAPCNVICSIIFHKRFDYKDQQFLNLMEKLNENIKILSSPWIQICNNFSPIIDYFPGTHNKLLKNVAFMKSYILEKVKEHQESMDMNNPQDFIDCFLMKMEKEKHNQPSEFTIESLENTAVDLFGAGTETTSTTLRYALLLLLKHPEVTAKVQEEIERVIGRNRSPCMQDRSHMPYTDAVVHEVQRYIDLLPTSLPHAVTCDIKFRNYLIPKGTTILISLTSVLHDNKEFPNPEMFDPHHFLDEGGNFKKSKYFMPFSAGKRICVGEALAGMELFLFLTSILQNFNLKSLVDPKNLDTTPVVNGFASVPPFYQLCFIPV
Chain of Cytochrome P450 3A4 (Homo sapiens) (P08684 whole entry, looked up): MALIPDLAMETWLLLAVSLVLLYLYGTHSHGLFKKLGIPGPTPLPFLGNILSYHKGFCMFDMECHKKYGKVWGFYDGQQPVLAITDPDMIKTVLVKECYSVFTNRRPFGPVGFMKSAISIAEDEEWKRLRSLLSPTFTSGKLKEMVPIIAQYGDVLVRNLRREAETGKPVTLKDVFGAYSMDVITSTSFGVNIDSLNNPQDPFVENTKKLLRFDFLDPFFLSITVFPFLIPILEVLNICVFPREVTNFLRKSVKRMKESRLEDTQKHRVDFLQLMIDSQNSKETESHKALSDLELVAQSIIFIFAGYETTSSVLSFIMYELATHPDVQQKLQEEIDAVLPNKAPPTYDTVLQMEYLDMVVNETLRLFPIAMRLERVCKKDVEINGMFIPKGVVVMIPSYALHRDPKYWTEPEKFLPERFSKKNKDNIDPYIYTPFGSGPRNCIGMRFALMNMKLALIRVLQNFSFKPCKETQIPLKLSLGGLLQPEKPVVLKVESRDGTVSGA
Chain of Cytochrome P450 2D6 (Homo sapiens) (P10635 whole entry, looked up): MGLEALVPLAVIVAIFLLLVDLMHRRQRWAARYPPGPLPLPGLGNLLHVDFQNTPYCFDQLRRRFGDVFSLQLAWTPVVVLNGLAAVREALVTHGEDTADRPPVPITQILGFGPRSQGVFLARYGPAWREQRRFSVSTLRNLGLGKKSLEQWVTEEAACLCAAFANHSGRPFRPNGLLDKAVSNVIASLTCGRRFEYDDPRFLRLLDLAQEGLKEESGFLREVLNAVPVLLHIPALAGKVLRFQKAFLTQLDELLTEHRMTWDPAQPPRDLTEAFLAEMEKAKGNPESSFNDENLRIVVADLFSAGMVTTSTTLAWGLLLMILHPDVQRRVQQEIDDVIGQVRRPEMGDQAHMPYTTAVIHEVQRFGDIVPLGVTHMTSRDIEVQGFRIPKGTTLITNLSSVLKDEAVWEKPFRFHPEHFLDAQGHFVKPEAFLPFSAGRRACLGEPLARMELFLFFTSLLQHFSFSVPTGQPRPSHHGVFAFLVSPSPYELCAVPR

C=C(C)C(=O)OC
inactive: outcome [1] | outcome [2] | Potency [3] | Potency [4] | outcome [5] | Potency [6] | Potency [7] | Potency [8] | Potency [9] | Potency [10] | Potency [11]

Cc1c(C(C)C)c(=O)n(-c2ccccc2)n1C
inactive: outcome [1] | outcome [2] | outcome [12] | outcome [5] | Potency [6] | Potency [7] | max activation [13] -1.17% | outcome [14] | Potency [8] | Potency [9] | Potency [10] | Potency [11]
active: Potency [15] 43.6 µM

Cc1cc(C)cc([N+](=O)[O-])c1
inactive: outcome [1] | outcome [2] | outcome [12] | Potency [4] | outcome [5] | Potency [6] | Potency [7] | Potency [16] | Potency [15] | Potency [8] | Potency [9] | Potency [10] | Potency [11]

CCN(CCC#N)c1ccccc1
inactive: outcome [1] | outcome [2] | Potency [3] | Potency [4] | outcome [5] | Potency [6] | Potency [7] | Potency [10] | Potency [11]
active: Potency [15] 8.94 µM | Potency [9] 31.7 µM

CC(C)CCO
inactive: outcome [1] | outcome [2] | Potency [3] | Potency [4] | outcome [5] | Potency [6] | Potency [7] | Potency [16] | Potency [8] | Potency [9] | Potency [10]

O=CO
inactive: activity change, negative = cytotoxicity [1] 8.49% [at 6.97 µM] | activation [2] 2.26% [at 6.97 µM] | activity change, negative = cytotoxicity [3] -2.18% [at 8.39 µM] | caspase activation [12] 0.203% [at 8.39 µM] | activity change, negative = cytotoxicity [4] -2.32% [at 8.39 µM] | caspase-3/7 activation [5] 0.126% [at 8.39 µM] | activity change, negative = inhibition [10] -0.636% [at 6.97 µM]

CCOC(=O)C(C)(C)C
inactive: outcome [1] | outcome [2] | outcome [12] | Potency [4] | outcome [5] | Potency [6] | Potency [7] | Potency [8] | Potency [9] | Potency [11]

CCC(C)(C)C1CCC(=O)CC1
inactive: outcome [1] | outcome [2] | Potency [3] | outcome [12] | Potency [4] | outcome [5] | Potency [7] | Potency [16] | Potency [15] | Potency [8] | Potency [9] | Potency [10] | Potency [11]

Nc1ccc(S(=O)(=O)Nc2ccccn2)cc1
inactive: outcome [1] | outcome [2] | outcome [12] | Potency [4] | outcome [5] | Potency [6] | Potency [7] | max activation [13] -1.43% | outcome [14] | Potency [16] | Potency [15] | Potency [8] | Potency [9] | Potency [10]

CCCO
inactive: outcome [1] | outcome [2] | Potency [3] | outcome [12] | outcome [5] | Potency [6] | Potency [7] | Potency [8] | Potency [9] | Potency [10]

CNC(=O)NC
inactive: outcome [1] | outcome [2] | Potency [3] | Potency [4] | outcome [5] | Potency [6] | Potency [7] | Potency [16] | Potency [8] | Potency [9] | Potency [11]

CN[C@@H]1[C@@H](O)[C@@H](O[C@@H]2[C@H](O)[C@H](O[C@H]3OC(CN)=CC[C@H]3N)[C@@H](N)C[C@H]2N)OCC1(C)O (stereo not given in full)
inactive: Potency [3] | outcome [12] | Potency [4] | outcome [5] | Potency [6]

Cc1ccccc1C
inactive: outcome [1] | outcome [2] | outcome [12] | Potency [4] | outcome [5] | Potency [6] | Potency [7] | Potency [16] | Potency [8] | Potency [10]
active: Potency [15] 81.7 µM

CCCCCCCCCCCCCCCCCCN(C)C
inactive: outcome [1] | outcome [2] | outcome [12] | Potency [4] | outcome [5] | Potency [6] | Potency [7] | Potency [16] | Potency [15] | Potency [8] | Potency [9] | Potency [10] | Potency [11]

CC(=O)OC(C(=O)c1ccccc1)c1ccccc1 (stereo not given)
inactive: outcome [1] | outcome [2] | Potency [3] | Potency [4] | outcome [5] | Potency [6] | Potency [11]
active: Potency [8] 31.9 µM | Potency [9] 40.1 µM

NC(=O)C1(N2CCCCC2)CCN(CCCC(=O)c2ccc(F)cc2)CC1
inactive: outcome [1] | outcome [2] | Potency [3] | Potency [4] | outcome [5] | Potency [6] | Potency [7] | max activation [13] 0.444% | Potency [15] | Potency [8] | Potency [9] | Potency [11]
active: Potency [16] 4.9 µM
